Reference: PubChem BioAssay AID1906 (The Scripps Research Institute Molecular Screening Center, 2009)
Hit rate of the full screen: of about 300,000 compounds, about 1,500 (0.5%) were called active.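 The calls were made as follows: active = inhibition above the mean of all tested compounds plus 3 SD, set per screening campaign (cut at about 17% in these data); inactive = the rest.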 The sample as a whole holds a higher share of actives than the screen did.

The compounds below were run on cathepsin L1 (Fasciola hepatica) (assay: Fasciola hepatica cathepsin L1 inhibitors, primary screen, counter-screen for PFM18AAP inhibitor project, biochemical, QFRET, fluorogenic peptide substrate (AID 1906;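 also: 0% = plate median of test compound wells and 100% = 1 µM Z-Phe-Ala-diazomethylketone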)). Conditions: recombinant F. hepatica cathepsin L1, Z-Leu-Arg-MCA fluorescence; at 5.96 µM; active compounds read high.
For `COc1ccccc1C(=O)COC(=O)CSCC(=O)Nc1cc(C)on1`, the inhibition was -19.3% (inactive).
`Cc1cccc(NC(=O)c2cc(S(=O)(=O)N3CCC4(CC3)OCCO4)ccc2F)c1` was tested, and the inhibition was -2.65% (inactive).
For `COc1ccc(/C=N/NC(=O)C(C)N(c2ccc(OC)cc2)S(C)(=O)=O)cc1` (stereo not drawn), the inhibition was -4.5% (inactive).
`Cc1cc(=O)[nH]c(S)c1C#N` was tested, and the inhibition was 3.28% (inactive).
For `CC(=O)NN1C(=O)c2ccccc2NC1c1ccccc1` (stereo not drawn), the inhibition was 0.11% (inactive).
In the case of `C/C=C(\C)C(=O)NCCN1C2=NC[C@H](Cc3ccc(O)cc3)N2C[C@@H]1Cc1ccc(OC)cc1`, the inhibition is reported as -2.36% (inactive).
For `COc1cc(OC)nc(N/N=C(\c2ccccc2)c2ccncc2)n1`, the inhibition was 1.22% (inactive).
With `COc1ccc(C(CCN(Cc2ccc(OC)c(OC)c2)C(=O)CCl)c2ccccc2)cc1` (stereo not drawn) the inhibition was 59.9% (active).
`COc1cccc(OCc2nnc3n2N=C(c2ccccc2)C(CC(=O)O)S3)c1` (stereo not drawn) was tested, and the inhibition was -0.13% (inactive).
For `CCN(C(=O)CN1CCN(Cc2ccccc2)CC1)c1c(N)n(Cc2ccccc2)c(=O)[nH]c1=O`, the inhibition was -1.57% (inactive).
In the case of `CN(c1ccccc1)S(=O)(=O)c1ccc2[nH]c(=O)[nH]c2c1`, the inhibition is reported as -6.38% (inactive).
In the case of `C/C(=N\NC(=O)c1ccc2ccccc2c1)c1cccnc1`, the inhibition is reported as 0.17% (inactive).
For `Cc1ncn(C23CC4CC(CC(O)(C4)C2)C3)n1`, the inhibition was 23.6% (active).
With `CC12CCC(=O)N1C(C(=O)Nc1ccc(F)c(F)c1F)CS2` (stereo not drawn) the inhibition was 2.04% (inactive).
With `CCOc1cc(NS(=O)(=O)c2ccc(OC)cc2)c(OCC)cc1NC(C)=O` the inhibition was -2.89% (inactive).
`CC(=O)c1cccc(NC(=S)N2CCN(S(C)(=O)=O)CC2)c1` was tested, and the inhibition was -1.96% (inactive).
For `O=C(O)CC(c1ccccc1F)N1Cc2ccccc2C1=O` (stereo not drawn), the inhibition was 0.38% (inactive).
With `O=C(CSCc1cccs1)N1CCCC1` the inhibition was -3.58% (inactive).
In the case of `Cc1onc(-c2ccccc2)c1C(=O)NNC(=S)NC(=O)c1ccc(F)cc1`, the inhibition is reported as 6.16% (inactive).
In the case of `O=C(c1ccccc1)N1CCC(CC2CC(c3ccc(Cl)cc3)=NO2)(C(=O)NCC2CCCCC2)CC1` (stereo not drawn), the inhibition is reported as -0.13% (inactive).
`O=C(NCCC1CCCCN1S(=O)(=O)c1cccs1)C(=O)Nc1ccc(F)cc1F` (stereo not drawn) was tested, and the inhibition was 2.68% (inactive).
In the case of `CCCC(=O)Nc1cc(OCC)c(NC(=O)NC2CCCCC2)cc1OCC`, the inhibition is reported as -3.59% (inactive).
For `O=C(Nc1nnc(CCc2ccccc2)s1)C1CCCO1` (stereo not drawn), the inhibition was 18% (active).
For `CC(=O)c1ccccc1NC(=O)CC1(CC(=O)O)CCCCC1`, the inhibition was 2.79% (inactive).
`Cc1ccc2oc(=O)c3cnn(CC(=O)N(Cc4ccco4)C4CCCCC4)c3c2c1` was tested, and the inhibition was 42.9% (active).
In the case of `COc1ccc(CCNC(=O)Cc2ccc(C)cc2)cc1OC`, the inhibition is reported as 2.87% (inactive).
With `CCOC(=O)c1sc(NC(=O)CCN2CCOCC2)c(C(=O)OCC)c1C` the inhibition was 4.35% (inactive).
For `O=c1[nH]c(/C=C/c2cccc(Br)c2)nc2ccccc12`, the inhibition was 49.9% (active).
With `COC(=O)Nc1ccc(S(=O)(=O)Nc2cc(OC)nc(OC)n2)cc1` the inhibition was 2.38% (inactive).
`Cc1ccc(NC(=S)N(CCN2CCCCC2)Cc2ccco2)cc1C` was tested, and the inhibition was -2.51% (inactive).
For `C#CCOCCOCCOCCNc1nc(N2CCN(C(=O)C([C@@H](C)CC)n3cc(C(N)COC(=O)C(F)(F)F)nn3)CC2)nc(N2CCN(C(=O)[C@H](CCCCN)n3cc(C(N)CC(C)C)nn3)CC2)n1` (stereo partly drawn), the inhibition was 33.1% (active).
`CCc1ccccc1NC(=O)CSc1nnc([C@@H](NC(=O)OC(C)(C)C)C(C)CC)o1` (stereo partly drawn) was tested, and the inhibition was 36.5% (active).
For `Cc1cccc(-n2c(C)cc(/C=N/NC(N)=S)c2C)c1`, the inhibition was 35.5% (active).
`O=C(Cn1nc([N+](=O)[O-])nc1Br)NC1CCCCC1` was tested, and the inhibition was 56.3% (active).
`COc1ccc(Cl)cc1C(=O)NCC#N` was tested, and the inhibition was 21% (active).
In the case of `COc1ccc(Cl)cc1NC(=O)CCN1CCOCC1`, the inhibition is reported as -1.4% (inactive).
In the case of `O=C(c1ccc(-c2ccccc2)cc1)C1CCCN(C(=O)c2cncs2)C1` (stereo not drawn), the inhibition is reported as 0.67% (inactive).
`COn1c(=O)c(=O)n(OC)c2ccccc21` was tested, and the inhibition was 2.56% (inactive).
For `CC1=NNC(=O)C1CC(=O)N/N=C/c1ccncc1` (stereo not drawn), the inhibition was 2.89% (inactive).
In the case of `N#Cc1nc(N)nc(N(c2ccccc2)c2ccccc2)n1`, the inhibition is reported as 56.4% (active).
`Cc1cc(C)nc(N(C#N)CC(=O)Nc2ccccc2)n1` was tested, and the inhibition was 1.63% (inactive).
`COc1ccc(CC(NC(C)=O)C(=O)N2CCN(C(=O)Nc3cccc(Cl)c3)CC2)cc1OC` (stereo not drawn) was tested, and the inhibition was -4.54% (inactive).
For `COc1cccc(N(C(=O)C2COc3ccccc3O2)C(C(=O)NC2CCCCC2)c2ccc(O)cc2)c1` (stereo not drawn), the inhibition was 4.68% (inactive).
In the case of `CCOC(=O)/C(=C\c1ccc([N+](=O)[O-])cc1)C(=O)c1cc(C(C)=O)c(Nc2ccccc2)s1`, the inhibition is reported as -2.81% (inactive).
With `COc1ccc(Cl)cc1NC(=O)COC(=O)C(CC(C)C)N1C(=O)C2CC=CCC2C1=O` (stereo not drawn) the inhibition was 39.5% (active).
In the case of `O=C(NCc1ccco1)/C(=C/c1ccco1)NC(=O)c1ccccc1`, the inhibition is reported as 8.99% (inactive).
For `CCSc1nsc(NC(=O)Nc2cccc(C(C)=O)c2)n1`, the inhibition was 18.9% (active).
`O=C(O)c1ccc2c(c1)C(=O)N(NC(=O)c1ccc(O)cc1)C2=O` was tested, and the inhibition was -4.02% (inactive).
For `NC(=O)C1CCN(C(=O)/C(=C/c2ccco2)NC(=O)c2ccccc2)CC1`, the inhibition was 3.81% (inactive).
In the case of `C=CCn1c(=S)[nH]c2scc(-c3ccco3)c2c1=O`, the inhibition is reported as -1.34% (inactive).
For `COC(=O)[C@H](C)NC(=O)Nc1ccc(OC(F)(F)F)cc1`, the inhibition was -1.87% (inactive).
With `O=c1[nH]c(N2CCOCC2)nc2ccccc12` the inhibition was 0.18% (inactive).
`O=C1c2cccnc2C(=O)N1Cc1cccs1` was tested, and the inhibition was 0.86% (inactive).
With `CCCCn1c(N)c(N(CC(C)C)C(=O)CSc2ccc([N+](=O)[O-])cc2)c(=O)[nH]c1=O` the inhibition was 0.91% (inactive).
For `CCOc1cc(N2CCOCC2)c(OCC)cc1NC(=O)c1ccc(C)s1`, the inhibition was -0.83% (inactive).
`COC(=O)c1ccc(NC(=O)CSc2nnc(Cc3cccn3C)n2-c2ccc(F)cc2)cc1` was tested, and the inhibition was 6.5% (inactive).
With `COc1ccc(CNC(=O)CCN2C(=O)c3ccccc3C2=O)cc1` the inhibition was -1.89% (inactive).
In the case of `Cc1ccc2sc(N(CCN(C)C)C(=O)/C=C/c3cccs3)nc2c1C`, the inhibition is reported as 0.9% (inactive).
In the case of `COc1cccc2sc(N(CCCN(C)C)C(=O)CCS(=O)(=O)c3ccccc3)nc12`, the inhibition is reported as 52.7% (active).
For `COc1ccccc1Oc1ccc(N/C=C2/CCCC2=O)cc1`, the inhibition was 6.01% (inactive).
For `CN(Cc1ccccc1)C(=O)CSc1nc2ccccc2[nH]1`, the inhibition was 2.91% (inactive).
In the case of `C=CCSc1nsc(NC(=O)Nc2cccc(C(C)=O)c2)n1`, the inhibition is reported as 3.26% (inactive).
`COc1ccccc1CCNC(=O)CN1C(=O)NC2(CCCC2)C1=O` was tested, and the inhibition was -1.76% (inactive).
For `CC(Oc1ccc(F)cc1)C(=O)Nc1ccccc1C(=O)NC1CC1` (stereo not drawn), the inhibition was -1.06% (inactive).
For `Cc1cc(C)cc(NC(=O)COc2coc(CN3CCN(c4ccccc4)CC3)cc2=O)c1`, the inhibition was -0.61% (inactive).
For `COc1ccc(C(=O)NC(=S)N2CCNC(=O)C2CC(=O)OC(C)C)cc1` (stereo not drawn), the inhibition was -3.41% (inactive).
In the case of `CCCCC(=O)Nc1nnc(S(=O)(=O)N(C)Cc2ccco2)s1`, the inhibition is reported as -1.17% (inactive).
For `CS(=O)(=O)n1nc(-c2ccccc2)nc1NCc1ccco1`, the inhibition was 0.56% (inactive).
